Results on 17 compounds are retold here after PubChem BioAssay (NCI).

Test in all cases: NCI-60 one-dose screen, 48 h (100 = growth as untreated, 0 = no growth, -100 = all killed)
Conditions in all cases: 10 µM unless noted

Test [1] has as its system T-47D breast.
The test system of test [2] is BT-549 breast.
Test [3] concerns MDA-MB-435 melanoma.
The subject of test [4] is SW-620 colon.
In test [5] the test system is MCF7 breast.
The subject of test [6] is HCT-116 colon.
The test system of test [7] is HCC-2998 colon.
The test system of test [8] is KM12 colon.

Each structure is given as a SMILES string. Compounds without any hit were thinned out: in the full panel of roughly 83,000, 20% have a hit.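 Negative percent growth values reflect cell death: -40 means 40% of the cells present at the start died, and -100 means all died.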 A number with no mark means an inactive call. Active and inactive are the calls of the source. Rule for the calls: active = growth percent below 10; inactive = the rest.

`CN(C)c1ccc(-c2ccc3c(c2)c(-c2ccccc2)nc(=O)n3C)cn1`: the growth in test [1] was 22.1%; in test [2] it was 49.1%; in test [3], -11.1% (active); in test [4] it was 26.3%; in test [5], 18%; in test [6], 22.1%. Moreover, the growth in test [7] is 78.2%.

With `O=C(Nc1ncc(Cc2cc(C(F)(F)F)ccc2Cl)s1)c1cccs1`, the growth in test [1] is 31.9%; in test [2], 46.9%; in test [3], 1.23% (active); in test [4], 47%; in test [5], 30%; in test [6], 39.9%. Moreover, in test [7], the growth is 64.5%.

As to `Cc1c(Cl)cccc1C(=O)Nc1nc2c(s1)CN(C(=O)c1ccc(C(F)(F)F)cc1)CC2`, the growth in test [1] is 60.9%; in test [2], 24.8%; in test [3], -12.4% (active); in test [4] it was 18.6%; in test [5], 17.3%; in test [6] it was 8.9% (active).

As to `COc1cccc(C(=O)NNc2nc(Cl)nc(Cl)n2)c1`, the growth in test [1] was 91.6%; in test [2], 103%; in test [3] it was 105%; in test [4] it was 107%; in test [5] it was 82.8%; in test [6], 108%. The growth in test [7] was 95.2%.

With `O=C1/C(=C/c2ccc(O)c(O)c2)COc2ccc(-c3ccccc3)cc21`, the growth in test [1] is 15.4%; in test [2] it was 31.7%; in test [3], -6.77% (active); in test [4] it was -38.3% (active); in test [5], 16%; in test [6] it was 12.7%. Moreover, the growth is -23% (active) in test [7] and 19.6% in test [8].

In the case of `Fc1cccc(-c2ccc3c(c2)C2(CCNCC2)CN3)c1`, the growth was 78.9% in test [1]; 93.1% in test [2]; 108% in test [3]; 106% in test [4]; 92.5% in test [5]; 94.3% in test [6]. The growth in test [7] was 99.4%; in test [8], 102%.

With `COc1cc(C(=O)n2nc(N3CCOCC3)c3cc(-n4cccc4)ccc32)cc(OC)c1OC`, the growth in test [1] is 60.5%; in test [2], 56.2%; in test [3], 75.2%; in test [4], 67.5%; in test [5], 52.1%; in test [6], 48.6%. Also, in test [7], the growth was 99.7%.

For the compound `Cn1ccc(=O)nc1`, the growth in test [1] is 99.1%; in test [2], 110%; in test [3], 106%; in test [4] it was 53.5%; in test [5], 52.2%; in test [6], 60.6%. Besides, the growth in test [7] is 96.8%.

On to `CN1C(=O)/C(=C/c2ccc(C(=O)Nc3ncc(Cc4cccc(Cl)c4)s3)cc2)SC1=S`, for which the growth in test [1] is 42.7%; in test [2], 57%; in test [3], 5.05% (active); in test [4], 37.4%; in test [5] it was 46%; in test [6], 47.5%. The growth is 59.2% in test [7] and 33.5% in test [8].

In the case of `CCCCNc1cc(-c2cn[nH]c2-c2cc(C)cc(OC)c2)nc(-c2cccnc2)n1`, the growth was 49.7% in test [1]; 85.3% in test [2]; 92.1% in test [3]; 107% in test [4]; 88.1% in test [5]; 91.7% in test [6]. The growth in test [7] was 106%.

In the case of `CC(C)(C)n1cc(-c2ccnc(NCCCNS(=O)(=O)c3ccc(C(F)(F)F)cc3)c2)c(-c2cccc(F)c2)n1`, the growth is 64.5% in test [1]; 84% in test [2]; 93.7% in test [3]; 90% in test [4]; 66.2% in test [5]; 54.4% in test [6]. Besides, the growth in test [7] is 106%.

For the compound `CC1(C)N=C(N)N=C(N)N1c1cccc(CCc2ccccc2)c1`, the growth in test [1] was 37.7%; in test [2] it was 42.4%; in test [3], 47.5%; in test [4], 27.4%; in test [5] it was 23.8%; in test [6], 19.8%. The growth in test [7] was 2.34% (active).

Consider `COc1ccc(/C=C(/C(=O)n2cnnn2)c2cc(OC)c(OC)c(OC)c2)cc1`, for which the growth in test [1] was 43.1%; in test [2], 38.2%; in test [3] it was -50.3% (active); in test [4], 21.2%; in test [5], 16.2%; in test [6], 13.7%. For the same compound, in test [7], the growth was 28.2%.

As to `CN(Cc1cnc2nc(N)nc(N)c2n1)c1ccc(C(=O)NC(CCC(=O)O)C(=O)O)cc1Br` (stereo unspecified), the growth is 44.3% in test [1]; 61.9% in test [2]; 39.5% in test [3]; 28.6% in test [4]; 19% in test [5]; 19.8% in test [6]. For the same compound, in test [7], the growth was 57.1%.

Turning to `c1ccc(CCNc2c3ccccc3nc3ccccc23)cc1`, the growth in test [1] was 48.9%; in test [2], 73.6%; in test [3] it was 55.3%; in test [4], 28.3%; in test [5], 12.2%; in test [6], 16.5%. For the same compound, the growth in test [7] is 41.4%.

For the compound `O=C(Nc1ccc(Br)cc1)C1=NCCCCN1`, the growth is 71.3% in test [1]; 87.5% in test [2]; 75.3% in test [3]; 67.3% in test [4]; 81% in test [5]; 80.2% in test [6]. Also, the growth in test [7] is 106%.

On to `C=C1C(=O)O[C@H]2[C@H]1CC/C(COC(=O)NCc1ccc(Cn3c(=O)sn(-c4ccc(C#N)cc4)c3=O)cc1)=C\CC[C@@]1(C)O[C@@H]21`, for which the growth in test [1] is 28.1%; in test [2] it was 60.4%; in test [3], 59.6%; in test [4], 24.1%; in test [5], 27.5%; in test [6] it was 25.4%. In addition, the growth in test [7] is 104%.
